Results on eight compounds are retold here after PubChem BioAssay (NCI).

The panel holds about 83,000 compounds, 20% with a hit somewhere; the sample as a whole holds those more often.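 In brief: 96-well plates, 48 h treatment, single concentration, percent growth endpoint.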 Unmarked numbers belong to inactive results. Active and inactive are the calls of the source. Rule for the calls: active = growth percent below 10; inactive = the rest.

Test systems include RPMI-8226 leukemia; OVCAR-8 ovarian; OVCAR-5 ovarian; OVCAR-4 ovarian; SK-OV-3 ovarian; IGROV1 ovarian; OVCAR-3 ovarian; HS 578T breast; NCI/ADR-RES ovarian; T-47D breast; BT-549 breast; MDA-MB-435 melanoma; SW-620 colon; MCF7 breast; HCT-116 colon; HCC-2998 colon; KM12 colon; MDA-MB-468 breast.
Common to all, as to test: NCI-60 one-dose screen, 48 h (100 = growth as untreated, 0 = no growth, -100 = all killed)
Common to all, as to settings: 10 µM

For `O=C(CS(=O)(=O)c1oc(-c2ccc(Cl)cc2)nc1S(=O)(=O)c1ccccc1)N1CCCC1`, the growth in the experiment on RPMI-8226 leukemia is -13.8% (active); with OVCAR-8 ovarian, -31.8% (active); with OVCAR-5 ovarian, -51.4% (active); in the experiment with OVCAR-4 ovarian, -90.1% (active); with SK-OV-3 ovarian, 97.9%; in the experiment on IGROV1 ovarian it was 74.4%. Further, the growth was -90.1% (active) in the experiment on OVCAR-3 ovarian; 60.2% with HS 578T breast; 9.98% (active) in the experiment on NCI/ADR-RES ovarian; -66.9% (active) in the experiment on T-47D breast; -3.43% (active) with BT-549 breast; -41.8% (active) in the experiment with MDA-MB-435 melanoma. The growth is -70.1% (active) in the experiment on SW-620 colon; -70.1% (active) in the experiment with MCF7 breast; 0.106% (active) in the experiment on HCT-116 colon; 21.8% with HCC-2998 colon; 61.7% in the experiment on KM12 colon; -90.5% (active) in the experiment on MDA-MB-468 breast.
On to `COc1cc(NC(=O)c2cc(-c3ccc(F)cc3F)ccc2O)cc(OC)c1OC`, for which the growth in the experiment with RPMI-8226 leukemia is 12%; in the experiment on OVCAR-8 ovarian, 48%; in the experiment with OVCAR-5 ovarian, 111%; with OVCAR-4 ovarian it was 17.3%; in the experiment with SK-OV-3 ovarian it was 34.5%; with IGROV1 ovarian it was 38%. The growth in the experiment on OVCAR-3 ovarian is 26.1%; in the experiment with HS 578T breast, 26.1%; in the experiment with NCI/ADR-RES ovarian it was 41.5%; in the experiment on T-47D breast, -10.1% (active); in the experiment with BT-549 breast, 4.31% (active); in the experiment with MDA-MB-435 melanoma, 36.2%. Further, the growth in the experiment with SW-620 colon is 55.3%; with MCF7 breast it was 38.9%; with HCT-116 colon it was 42.5%; in the experiment on HCC-2998 colon, 63.9%; with KM12 colon, 29.8%; with MDA-MB-468 breast it was 15%.
As for `Cc1ccc(/C=C(\C#N)n2nnc3c(F)cccc32)cc1`, the growth in the experiment with RPMI-8226 leukemia was 6.26% (active); in the experiment with OVCAR-8 ovarian, -70.7% (active); with OVCAR-5 ovarian it was -7.34% (active); with OVCAR-4 ovarian, 51.2%; with SK-OV-3 ovarian, 29.5%; with IGROV1 ovarian it was 8.21% (active). For the same compound, the growth is 0.864% (active) in the experiment on OVCAR-3 ovarian; 29.2% in the experiment on HS 578T breast; 12.9% in the experiment on NCI/ADR-RES ovarian; 24.5% in the experiment on T-47D breast; -13.4% (active) in the experiment on BT-549 breast; 8.1% (active) with MDA-MB-435 melanoma. In addition, the growth is 14% in the experiment on SW-620 colon; 8.62% (active) in the experiment with MCF7 breast; 27% with HCT-116 colon; -20.1% (active) in the experiment on HCC-2998 colon; -1.08% (active) with KM12 colon; 37.8% with MDA-MB-468 breast.
As to `CC(C)NC(=O)c1cc(-c2ccc(NC(=O)Nc3ccc(N4CCN(C)CC4)c(C(F)(F)F)c3)cc2)nc2cccnc12`, the growth in the experiment on RPMI-8226 leukemia was -37.5% (active); in the experiment with OVCAR-8 ovarian, -81.4% (active); in the experiment on OVCAR-5 ovarian it was -99.5% (active); with OVCAR-4 ovarian it was -87.8% (active); in the experiment on SK-OV-3 ovarian it was -93.1% (active); with IGROV1 ovarian, -86.9% (active). The growth in the experiment on OVCAR-3 ovarian was -84.9% (active); with HS 578T breast, -42.1% (active); in the experiment on NCI/ADR-RES ovarian, -61.7% (active); in the experiment with T-47D breast, -16.6% (active); with BT-549 breast it was -95.5% (active); in the experiment with MDA-MB-435 melanoma, -96.5% (active). Moreover, the growth is -64.6% (active) with SW-620 colon; -75.6% (active) with MCF7 breast; -90.6% (active) in the experiment on HCT-116 colon; -97.9% (active) with HCC-2998 colon; -83.6% (active) in the experiment with KM12 colon; -90.9% (active) with MDA-MB-468 breast.
With `O=c1oc2ccc(-c3ccc(F)cc3F)cc2c(=O)n1-c1ccc(F)c(Cl)c1`, the growth with RPMI-8226 leukemia was -31% (active); with OVCAR-8 ovarian, 3.87% (active); with OVCAR-5 ovarian, -5.91% (active); in the experiment with OVCAR-4 ovarian, 10.5%; in the experiment on SK-OV-3 ovarian, -9.67% (active); in the experiment on IGROV1 ovarian, 13%. For the same compound, the growth in the experiment on OVCAR-3 ovarian was 3.83% (active); in the experiment on HS 578T breast, -0.875% (active); in the experiment with NCI/ADR-RES ovarian, -15.2% (active); in the experiment on T-47D breast it was -11.8% (active); in the experiment on BT-549 breast it was -51.9% (active); with MDA-MB-435 melanoma, -17.7% (active). In addition, the growth in the experiment with SW-620 colon is 3.17% (active); in the experiment with MCF7 breast it was -17.2% (active); in the experiment with HCT-116 colon, 4.77% (active); in the experiment with HCC-2998 colon it was 2.58% (active); with KM12 colon it was -22.7% (active); in the experiment with MDA-MB-468 breast, -47% (active).
In the case of `O=C(COc1ccc(NC(=O)Nc2ccc(Cl)cc2)cc1)N=Nc1c(O)[nH]c2ccc([N+](=O)[O-])cc12`, the growth in the experiment with RPMI-8226 leukemia was 22.3%; in the experiment on OVCAR-8 ovarian it was 16.1%; in the experiment on OVCAR-5 ovarian, 69.4%; with OVCAR-4 ovarian, -11.6% (active); in the experiment with SK-OV-3 ovarian, 85.2%; with IGROV1 ovarian, 79.5%. Also, the growth in the experiment with OVCAR-3 ovarian was -55.9% (active); in the experiment on HS 578T breast it was 13.7%; in the experiment with NCI/ADR-RES ovarian, 92.6%; with T-47D breast it was 7.65% (active); in the experiment on BT-549 breast, 22.2%; in the experiment on MDA-MB-435 melanoma, 17%. In addition, the growth with SW-620 colon was 19.9%; in the experiment with MCF7 breast, -36.4% (active); with HCT-116 colon, -37.8% (active); in the experiment on HCC-2998 colon, 26.3%; with KM12 colon, -46.6% (active); with MDA-MB-468 breast, -54.6% (active).
`CC1(C)CC[C@]23CC[C@]4(C)[C@H](CC[C@@H]5[C@@]6(C)CC[C@H](N)C(C)(C)[C@@H]6CC[C@]54C)[C@H]2[C@H]1OC3=O`: the growth in the experiment on RPMI-8226 leukemia was -31.4% (active); in the experiment with OVCAR-8 ovarian, -50.7% (active); with OVCAR-5 ovarian, -99.9% (active); in the experiment on OVCAR-4 ovarian, -90.3% (active); with SK-OV-3 ovarian it was -32.1% (active); in the experiment on IGROV1 ovarian, -94.2% (active). In addition, the growth in the experiment on OVCAR-3 ovarian was -81% (active); with HS 578T breast, -62.2% (active); with NCI/ADR-RES ovarian it was -69.4% (active); in the experiment on T-47D breast, -78.2% (active); in the experiment with BT-549 breast, -97.7% (active); with MDA-MB-435 melanoma, -96.2% (active). Further, the growth with SW-620 colon was -73.7% (active); in the experiment on MCF7 breast it was -80.1% (active); in the experiment on HCT-116 colon, -98.9% (active); in the experiment with HCC-2998 colon, -92.2% (active); with KM12 colon, -86.6% (active); in the experiment on MDA-MB-468 breast, -95.6% (active).
`CCN1CCN(Cc2ccc(NC(=O)c3cccc(-n4cc(-c5ccc(NC(C)=O)nc5)nn4)c3)cc2C(F)(F)F)CC1`: the growth with RPMI-8226 leukemia was 80.6%; with OVCAR-8 ovarian it was 99%; with OVCAR-5 ovarian it was 158%; in the experiment with OVCAR-4 ovarian, 98%; with SK-OV-3 ovarian, 96.6%; with IGROV1 ovarian it was 127%. Further, the growth was 131% in the experiment on OVCAR-3 ovarian; 101% in the experiment with HS 578T breast; 100% in the experiment on NCI/ADR-RES ovarian; 100% in the experiment on T-47D breast; 144% in the experiment on BT-549 breast; -39.8% (active) with MDA-MB-435 melanoma. The growth with SW-620 colon is 109%; with MCF7 breast it was 70.4%; in the experiment on HCT-116 colon, 86.3%; with HCC-2998 colon, 115%; with KM12 colon it was 22.9%; with MDA-MB-468 breast, 74%.
